From PMC7819943, “Rice protein-binding microarrays: a tool to detect cis-acting elements near promoter regions in rice” come the findings set out here.

Over roughly 68,000 sequences, “fluorescence intensity (a.u.)” has its median near 9,100; the highest 2% begin near 16,000. The sample as a whole holds a higher share of the highest values than the screen did.

Sequence of OsWRKY34 (Q0JBA9 entry or part of it): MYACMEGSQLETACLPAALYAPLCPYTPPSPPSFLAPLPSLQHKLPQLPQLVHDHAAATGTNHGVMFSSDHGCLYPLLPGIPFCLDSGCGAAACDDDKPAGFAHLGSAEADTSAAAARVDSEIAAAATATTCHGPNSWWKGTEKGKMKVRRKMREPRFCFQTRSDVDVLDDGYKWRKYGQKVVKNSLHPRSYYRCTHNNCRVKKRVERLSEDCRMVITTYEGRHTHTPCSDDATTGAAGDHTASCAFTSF

The assay addresses OsWRKY34 (Oryza sativa, UniProt Q0JBA9 1-250). The assay can be described thus: protein-binding microarray (RPBM); PBS, 2% BSA, 51.3 ng/ul salmon testes DNA, 50 uM zinc acetate, 200 nM TF, 25 C, 1 h; high values mean tight binding. Conditions: protein: recombinant; tags: N-terminal polyhistidine and DsRed monomer fusion (pET32a); label: CyDye5-dUTP incorporated in the synthesized complementary strand; 3' TTTTT single-stranded linker to array surface; dsDNA, one strand shown. Put shortly:
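Transcription factors were made in E. coli BL21-CodonPlus as N-terminal fusions to a polyhistidine tag and DsRed, then purified on Ni–NTA. After primer extension with Cy5-dUTP and blocking with 2% BSA, a custom Agilent array was exposed for 1 h at 25 °C to 200 nM protein in PBS, 2% BSA, salmon testes DNA and 50 µM zinc acetate. Washed arrays were scanned on an Axon 4000B, and the binding signal is per-feature fluorescence intensity in arbitrary units.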
On to “GCATCACTATTCACTCCATGTTCTCTCTTCCTACTCTCCACGGAGTCACCTAGTGCAG”, for which the binding signal is 8250 fluorescence intensity (a.u.).

As for “CGGTTGCGGGTGGGCAGCGGCAGCGTCGCCGGCTGGGGCGCGGAGTCACCTAGTGCAG”, the binding signal is 9840 fluorescence intensity (a.u.).

For “TTTCATCGTTTAGTGTCTTACTCCCTTTCCGATGGTCAACCGGAGTCACCTAGTGCAG”, the binding signal is 9340 fluorescence intensity (a.u.).

Regarding “TTTCCACCGTTTGGCGTTTGGGTAGGGTTGGGATGGGATGCGGAGTCACCTAGTGCAG”, the binding signal was 17200 fluorescence intensity (a.u.).

For the sequence “GGCAAACAATGCTCTCAGCCTCGCTTAGCTTTCACTCCACCGGAGTCACCTAGTGCAG”, the binding signal is 8030 fluorescence intensity (a.u.).

Consider “AACGGTTCTTCTGGTCATTTCCAATTCGCCATCCGTCTGTCGGAGTCACCTAGTGCAG”, for which the binding signal is 8930 fluorescence intensity (a.u.).

Consider “CGTCGTGGCGGGTTCATCGGGAGGGGATTATTGATTTAGTCGGAGTCACCTAGTGCAG”, for which the binding signal was 21100 fluorescence intensity (a.u.).

Turning to “GTGTAGATTGATTGGTTCTTGGTGGTGGTGGTGGTGGATCCGGAGTCACCTAGTGCAG”, the binding signal was 22200 fluorescence intensity (a.u.).

On to “GGCGGGGCGGATCCGAGGGGCGAAGTGGGTCGGGCGGCGGCGGAGTCACCTAGTGCAG”, for which the binding signal is 9480 fluorescence intensity (a.u.).

Consider “CTGGTAGGATTGCTGCTTGCTTTGCCTTCACGTCATTATCCGGAGTCACCTAGTGCAG”, for which the binding signal was 11200 fluorescence intensity (a.u.).

With “CTGTTGTGTTGTGTTGTAATATGATTATGTGGGTGCTTATCGGAGTCACCTAGTGCAG”, the binding signal is 8390 fluorescence intensity (a.u.).

For “ATTCTCAAAATCGAATTTGTTTTTATATTTCCCTTACTGTCGGAGTCACCTAGTGCAG”, the binding signal is 14700 fluorescence intensity (a.u.).

In the case of “ATCCCAAACACTCTCGCCTCGTCTCCTCTCACACCACACGCGGAGTCACCTAGTGCAG”, the binding signal is 10500 fluorescence intensity (a.u.).

Consider “CCTCGCTCTCCATGGTGGTGGTGGTGGTCAGGTGGTGGGGCGGAGTCACCTAGTGCAG”, for which the binding signal is 18800 fluorescence intensity (a.u.).

Take “GGCTTACCCAAGAATAACGATCCAACTTGGGGAGGGAGGGCGGAGTCACCTAGTGCAG”: the binding signal was 10000 fluorescence intensity (a.u.).

Take “CATCTGTTTCTGAATATTTGACGCCGTTGACTTTTTAAAACGGAGTCACCTAGTGCAG”: the binding signal was 19600 fluorescence intensity (a.u.).

As to “GCTGTTGACTTTTTCTCACGTGATTGACCTTTCGTCTTATCGGAGTCACCTAGTGCAG”, the binding signal is 28400 fluorescence intensity (a.u.).

For the sequence “TGTCCACACTTCCCAACTCATTAAATAGTTTGTTTTTTGACGGAGTCACCTAGTGCAG”, the binding signal is 8320 fluorescence intensity (a.u.).

With “CCCCTCGCCGCCCTCTCTCTCACAGTCTCACGCATCCCATCGGAGTCACCTAGTGCAG”, the binding signal is 8440 fluorescence intensity (a.u.).

Consider “TTACAACAAAACTAAGTAGGGGTGGGTATTTGCAACAAAACGGAGTCACCTAGTGCAG”, for which the binding signal was 17600 fluorescence intensity (a.u.).

On to “ACGCCGTTGACTTTTTTAAACATGTTTAACCGTTCATCTTCGGAGTCACCTAGTGCAG”, for which the binding signal was 47400 fluorescence intensity (a.u.).

In the case of “GTGGCTGCGTGTGGTGGCGTTGCACGGCTCGGGTGGGCTCCGGAGTCACCTAGTGCAG”, the binding signal was 8660 fluorescence intensity (a.u.).

For “GGCGGCGGCGGCAGGGGCGGCGGAGGGTTGGCGGCGGCGGCGGAGTCACCTAGTGCAG”, the binding signal was 11000 fluorescence intensity (a.u.).

“TGTGGGACAGGATGGTCACTAATTTCCGGTTTTGGTTTTACGGAGTCACCTAGTGCAG”: the binding signal was 8480 fluorescence intensity (a.u.).

Consider “TCTCTTTTCTCATTTATTCACTTGCCACATCATTTTTCATCGGAGTCACCTAGTGCAG”, for which the binding signal was 8900 fluorescence intensity (a.u.).

Consider “CGCCGCCTCCGCTCCACTCTCCTCGCCGTCGCCGGTCCTCCGGAGTCACCTAGTGCAG”, for which the binding signal is 11500 fluorescence intensity (a.u.).

On to “ACCTGGCTGTGCATGTACTACCCCAATGCATTTCTCTCTCCGGAGTCACCTAGTGCAG”, for which the binding signal was 8250 fluorescence intensity (a.u.).

For the sequence “CTCTTCATTTTTTTAATAGATAGCGTCGTTGACTTTTGAACGGAGTCACCTAGTGCAG”, the binding signal was 14800 fluorescence intensity (a.u.).

As for “TCTCTTTTCTTTTCTTTCTTTTTATTTTGTTGTTCCTTTACGGAGTCACCTAGTGCAG”, the binding signal was 12600 fluorescence intensity (a.u.).

Consider “TAGGTTTTTTTTTACTTTTTAACTTGGCTGATTTTATTGACGGAGTCACCTAGTGCAG”, for which the binding signal is 8760 fluorescence intensity (a.u.).

As to “GCGCGCGTCCCGTCACGTCTTTTCTCCTCGCCTATATGCCCGGAGTCACCTAGTGCAG”, the binding signal is 9050 fluorescence intensity (a.u.).

Regarding “GGAGCATGTTCAACCATTCATTGTTTTCTCTATTGCATAACGGAGTCACCTAGTGCAG”, the binding signal is 8070 fluorescence intensity (a.u.).

For the sequence “AGCCTATTTCATTTGATATATCATGGTGCATGATCTAATTCGGAGTCACCTAGTGCAG”, the binding signal was 11100 fluorescence intensity (a.u.).

Take “CATCTTACCTTACGTCCACCGCATCTCATCCTTTGCTGTTCGGAGTCACCTAGTGCAG”: the binding signal is 12200 fluorescence intensity (a.u.).

With “TCCCCTGTTCTCGTACACAAATTCGCAGCGATCTAATAGTCGGAGTCACCTAGTGCAG”, the binding signal is 8480 fluorescence intensity (a.u.).

Consider “GCTCGGGCATCCTTTTTAAGGGCTCGGGGCGGCGGAATCACGGAGTCACCTAGTGCAG”, for which the binding signal was 8290 fluorescence intensity (a.u.).

Take “CCCCAAAATTTTTCACCATGTCACATCAAACGTTTGAACACGGAGTCACCTAGTGCAG”: the binding signal was 8490 fluorescence intensity (a.u.).

Consider “ACTTCCGATGCGTAATAAGGCTTTAGTCCCACAACTGACGCGGAGTCACCTAGTGCAG”, for which the binding signal is 8630 fluorescence intensity (a.u.).

For the sequence “GGGTTACGGCTGCAAGCTTGTTCTCTCCAGATGGGGAGTTCGGAGTCACCTAGTGCAG”, the binding signal is 10400 fluorescence intensity (a.u.).

On to “GGTGCTCCGCCTCCCGGGGCAGGGTTTCAAGAGGGTGGGTCGGAGTCACCTAGTGCAG”, for which the binding signal is 10700 fluorescence intensity (a.u.).

On to “GCAGCATCACTCCATGTTCTCTCTTCCTACTCTCCATACTCGGAGTCACCTAGTGCAG”, for which the binding signal is 16800 fluorescence intensity (a.u.).

On to “ACGCTTACAACATGCGCATACACGCACACCCAATCCTATGCGGAGTCACCTAGTGCAG”, for which the binding signal is 11000 fluorescence intensity (a.u.).

On to “CGCTTTCCTCTGTTTCTCCGCCGCGCTCGTTCGTCGTCTCCGGAGTCACCTAGTGCAG”, for which the binding signal is 21400 fluorescence intensity (a.u.).

In the case of “AGTTGTGGAGCTGTCTAAACCCATCTCTACTTCTCTACTTCGGAGTCACCTAGTGCAG”, the binding signal is 8200 fluorescence intensity (a.u.).

Regarding “TTTTTTTCTCCTCATTATTCTTCTTTTCTTTCTCTATATTCGGAGTCACCTAGTGCAG”, the binding signal was 9180 fluorescence intensity (a.u.).
